Laboratory results as given in PubChem BioAssay (NCATS).
Values joined by “and” are separate entries in the source; they are usually repeats but may differ in a detail not shown here. Equal values may be shown once. Results filed as inconclusive are left out. Values without a mark were called inactive. Active and inactive are the calls of the source. Calls come from the whole dose curve; as a rule, active = well fitted curve in the direction sought with a large enough effect; inconclusive = small, poorly fitted or top-dose-only effect, or another doubt; inactive = no such curve, though single readings can be large; an effect the other way counts as inactive or inconclusive.

Legend:
[1] = Viability qHTS for spleen associated tyrosine kinase inhibitor (SYKi) drug resistant MV4-11 cells (AID 1963824); settings: SYKi-resistant MV4-11 viability, CellTiter-Glo, 72 h; series mostly up to 45 µM; note: nearly all actives have a fitted effect of over 35% in size
Method in brief: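 SYK-inhibitor-resistant MV4-11 AML cells were seeded at 500 per well onto compound and cultured 72 hours (37 °C, 5% CO2). CellTiter-Glo was then added, and after 10 min at room temperature, luminescence gave viability.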

[2] = Quantitative highthroughput screen to assess conditional lethalithy of SEM cells grown in RPMI1640 with unreated serum (RPMI+s) (AID 1963883); settings: SEM B-ALL cells, CellTiter-Glo viability, 48 h; series mostly up to 45.8 µM; note: nearly all actives have a fitted effect of over 35% in size
Method in brief: (§1)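 Each medium arm—HPLM with 10% dialyzed FBS, or RPMI1640 with 5 mM glucose and 10% untreated or dialyzed FBS—was screened against an 11-point, 3-fold compound titration for 48 h at 37 °C, with CellTiter-Glo luminescence as endpoint.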

[3] = Quantitative highthroughput screen to assess conditional lethalithy of SEM cells grown in RPMI1640 with dialyzed fetal bovine serum (RPMI+ds) (AID 1963884); settings: SEM B-ALL cells, RPMI+dialyzed FBS, CellTiter-Glo viability, 48 h; series mostly up to 45.8 µM; note: nearly all actives have a fitted effect of over 35% in size
Method in brief: as §1

[4] = Cellular viability qHTS for adrenocortical cancer (ACC) cell line NCI-H295R (AID 1963990); settings: CellTiter-Glo ATP luminescence, 48 h; series mostly up to 46.1 µM; note: nearly all actives have a fitted effect of over 60% in size
Method in brief: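 CellTiter-Glo ATP luminescence, read 48 h after compound addition, measured viability of NCI-H295R adrenocortical cells grown serum-free with ITS. Final concentrations spanned up to 46 uM. Data normalized to DMSO and doxorubicin, fitted for IC50 and maximal response.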

[5] = Cellular viability qHTS for adrenocortical cancer (ACC) cell line SW-13 (AID 1963989); settings: SW-13 ACC cells viability, CellTiter-Glo, 48 h; activity (max response): stronger effect = lower value; note: nearly all actives have a fitted effect of over 65% in size;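 for activity (max response): cells grown in serum-free medium with ITS supplement; % is set by controls: 0 for no effect and ±100 for the full control effect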
Method in brief: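 Viability was read as CellTiter-Glo luminescence after 48 h compound treatment (up to 46 uM final) of SW-13 cells grown serum-free; titration curves were fit with a four-parameter logistic model to give IC50 and efficacy.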

[6] = Quantitative highthroughput screen to assess conditional lethalithy of SEM cells grown in Human Plasma-Like Medium with dialyzed fetal bovine serum (HPLM+ds) (AID 1963882); settings: SEM B-ALL cells in HPLM+ds, CellTiter-Glo viability, 48 h; series mostly up to 45.8 µM; note: nearly all actives have a fitted effect of over 35% in size
Method in brief: as §1
Potency is the fitted concentration of half-maximal effect.

CC(=O)c1c(C)c2cnc(Nc3ccc(N4CCNCC4)cn3)nc2n(C2CCCC2)c1=O
Potency [1]: 184 nM (active) and 5.25 µM (active) | Potency [2]: 4.69 µM (active) | Potency [3]: 5.26 µM (active) | Potency [4]: 25.1 µM (active)

COc1ccc2nc(SCc3ncc(C)c(OC)c3C)[nH]c2c1
Potency [1]: inactive | activity (max response) [5]: 3.67%

O=C1N=C(O)CN1/N=C/c1ccc(-c2ccc([N+](=O)[O-])cc2)o1
Potency [1]: inactive | activity (max response) [5]: 12.2%

CCOc1c(N2CCOCC2)cnn(C)c1=O
Potency [1]: inactive | activity (max response) [5]: 6.29%

O=C(CCCN1CCN(c2ccc(F)cc2)CC1)NC1c2ccccc2CSc2ccccc21 (configuration not stated)
Potency [1]: 14.6 µM (active) | Potency [6]: inactive | activity (max response) [5]: -20.8%

CC(C)C[C@@H]1NC(=O)[C@@H](C(C)C)NC(=O)[C@@H]2CCCN2C(=O)[C@@H](CC(=O)O)NC(=O)[C@@H](Cc2c[nH]c3ccccc23)NC1=O
Potency [1]: 9.34 µM (active) | activity (max response) [5]: -0.875%

CN1CCC(Nc2ncc3ncnc(Nc4ccc(F)c(Cl)c4)c3n2)CC1
Potency [1]: 18.8 µM (active) and 11.6 µM (active) | Potency [5]: 18.4 µM (active)

CC1(C)CCC2=C(O1)c1ccccc1C(=O)C2=O
Potency [1]: 7.42 µM (active) | Potency [6]: 26.4 µM (active) | Potency [2]: 26.4 µM (active) | Potency [3]: 18.7 µM (active) | Potency [4]: 8.91 µM (active)

NS(=O)(=O)c1cc2c(cc1Cl)NC(CSCc1ccccc1)=NS2(=O)=O
Potency [1]: inactive | activity (max response) [5]: -2.17%

COc1ccc(S(=O)(=O)N2c3ccc(Cl)cc3[C@@](O)(c3ccccc3Cl)[C@H]2C(=O)N2CCC[C@@H]2C(N)=O)cc1OC
Potency [1]: 16.8 µM (active) | activity (max response) [5]: -24.3%

CN[C@@H](C)C(=O)N[C@@H]1C(=O)N(Cc2c(C)ccc3ccccc23)c2ccc(C#N)cc2N(C(C)=O)[C@H]1C
Potency [1]: 13.2 µM (active) | activity (max response) [5]: 3.96%

Nc1cccc(-c2cc3c(Oc4cccc(O)c4)ncnc3[nH]2)c1
Potency [1]: 2.91 µM (active) and 3.32 µM (active) | Potency [6]: 16.6 µM (active) | Potency [5]: 3.16 µM (active) | Potency [4]: 8.91 µM (active)

Cc1c(-c2cnccn2)ssc1=S
Potency [1]: 4.68 µM (active) | activity (max response) [5]: -8.54%

C[C@@H](OC[C@@]1(c2ccccc2)CC[C@]2(CCC(=O)N2)CN1)c1cc(C(F)(F)F)cc(C(F)(F)F)c1
Potency [1]: 7.42 µM (active) | Potency [5]: 25.1 µM (active)

COc1ccc(N(C)c2nc(C)nc3ccccc23)cc1
Potency [1]: 0.0042 µM (active) | Potency [5]: 0.0112 µM (active)

Nc1ncnc2c1ncn2[C@@H]1O[C@H](CO)[C@@H](O)[C@H]1O
Potency [1]: inactive | activity (max response) [5]: -13.6%

CN(C)Cc1cccc(N=C(c2ccccc2)c2c(O)[nH]c3cc(C(=O)N(C)C)ccc23)c1
Potency [1]: 7.42 µM (active) | Potency [2]: 7.43 µM (active) | Potency [3]: 10.5 µM (active) | Potency [4]: inactive

C=CCNC1=C2C[C@@H](C)C[C@H](OC)[C@H](O)[C@@H](C)/C=C(\C)[C@H](OC(N)=O)[C@@H](OC)/C=C\C=C(/C)C(=O)NC(=CC1=O)C2=O
Potency [1]: 1.66 µM (active) | Potency [5]: 3.55 µM (active) | Potency [4]: 10 µM (active)

CC(C)(O)CS(=O)(=O)Nc1ccc2c(c1)CCN(C(=O)COc1cccnc1)C2
Potency [1]: 0.0295 µM (active) | Potency [5]: 0.282 µM (active) | Potency [4]: 0.112 µM (active)

CC(=O)O/N=C1/C(c2c(O)[nH]c3cc(Br)ccc23)=Nc2ccccc21
Potency [1]: 0.209 µM (active) | Potency [5]: 25.1 µM (active) | Potency [4]: 15.8 µM (active)

CC[C@H](C)C(=O)O[C@H]1CCC=C2C=C[C@H](C)[C@H](CC[C@@H]3C[C@@H](O)CC(=O)O3)[C@H]21
Potency [1]: 4.68 µM (active) | activity (max response) [5]: -23.7%

CCCCNc1c(C(=O)OCC)c(C)nc2c1cnn2CC
Potency [1]: inactive | activity (max response) [5]: -16.9%

Nc1ncccc1-c1nc2ccc(-c3ccccc3)nc2n1-c1ccc(C2(N)CCC2)cc1
Potency [1]: 5.25 µM (active) | Potency [5]: 25.1 µM (active) | Potency [4]: 3.98 µM (active)

CC(C)[C@H](CO)Nc1nc(Nc2ccc(C(=O)O)c(Cl)c2)c2ncn(C(C)C)c2n1
Potency [1]: 16.6 µM (active) | activity (max response) [5]: 10.6% | Potency [4]: inactive

CC(C)(C)C(=O)C(Oc1ccc(Cl)cc1)n1ccnc1 (configuration not stated)
Potency [1]: 20.6 µM (active) | activity (max response) [5]: -11.3% | Potency [4]: inactive

O=C(O)CNC(=O)CNC(=O)CNC(=O)CSC(=O)c1ccccc1
Potency [1]: inactive | activity (max response) [5]: -23.1% | Potency [4]: inactive

COc1cc(O)cc(O)c1
Potency [1]: inactive | activity (max response) [5]: -2.38% | Potency [4]: inactive

O=C(Nc1cnn2ccc(N3CCC[C@@H]3c3cc(F)ccc3F)nc12)N1CC[C@H](O)C1
Potency [1]: inactive | activity (max response) [5]: -2.6% | Potency [4]: inactive

CCN(CCCOc1ccc2c(Nc3cc(CC(=O)Nc4cccc(F)c4)[nH]n3)ncnc2c1)CCOP(=O)(O)O
Potency [1]: 58 nM (active) and 372 nM (active) | activity (max response) [5]: -30.5%
